Vaccinia mCherry – inhibitors of vaccinia virus infection (mCherry reporter signal). Vaccinia virus mCherry reporter infection, fluorescence. Potency, µM (highest dose often 36.5 µM), for the others: top-dose activity change, negative = inhibition, usual class: inhibitors. hit rate 0.63% among 310,000; calls by dose curve; tested in A549 cells; also: potency is read from the fitted curve at half-maximal effect; nearly all actives have a fitted effect of over 35% in size
VACV Venus inh – vaccinia inhibition (Venus reporter); Vaccinia virus Venus reporter expression, fluorescence; Potency, µM (top dose mostly 36.5 µM), for the others: at the top dose activity change, negative = inhibition, most hits filed as inhibitors; hit rate 0.46% among 330,000; AID 720580; calls by dose curve; tested in A549 cells; also: potency is read from the fitted curve at half-maximal effect; nearly all actives have a fitted effect of over 30% in size
HCV inh – HCV inhibition; Huh7.5.1 HCVcc-Cre infection, luciferase reporter, 44 h; Potency, µM (series often up to 41.8 µM), inactives show at the highest dose activity change, negative = inhibition, most hits filed as inhibitors; hit rate 3.4% among 340,000; AID 651820; active = well fitted inhibition curve with a large enough effect; inconclusive = small, poorly fitted or top-dose-only effect, or another doubt; inactive = no such curve, though single readings can be large or run the other way; also: potency is read from the fitted curve at half-maximal effect
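Infectious HCV cell culture screen: compound-treated cells (1,000/well, pre-plated 4 h) are infected with HCVcc-Cre at roughly 0.5 moi and grown 44 h. Infection is quantified by luciferase signal after 15 min substrate incubation at room temperature.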
Lassa entry inh – blocks Lassa virus binding to or entry into cells. Lassa virus pseudotype entry inhibition, cell reporter. Potency, µM (highest dose often 37.9 µM), for the others: at the top dose activity change, negative = inhibition, hits mostly inhibitors. hit rate 1.2% among 300,000; calls by dose curve; tested in HEK293 cells; also: potency is read from the fitted curve at half-maximal effect; nearly all actives have a fitted effect of over 50% in size
HCMV antiviral – blocks human cytomegalovirus replication | hit rate 4.5% among 410,000 | activity change, negative = inhibition, % at 57.5 µM | HFF cells, HCMV-luciferase reporter, 72 h; stronger effect = lower value; in the data active = activity change below about -60%; inconclusive = no clear call, values can overlap the other calls; inactive = above about -39%
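Human foreskin fibroblasts infected with luciferase-reporter HCMV at MOI 1 PFU/cell, compounds at two doses. Luciferase measured 72 h post infection; normalized to buffer-only basal and Salinomycin (10uM) controls.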
MARV entry inh – blocks Marburg virus binding to or entry into cells; Marburg virus pseudotyped entry inhibition, cell reporter; Potency, µM (series often up to 37.8 µM), without a hit: at the highest dose activity change, negative = inhibition, most hits filed as inhibitors; hit rate 1.8% among 300,000; AID 540276; calls by dose curve; tested in HEK293 cells; also: potency is read from the fitted curve at half-maximal effect
An asterisk follows results filed as active; i = inactive; ? = inconclusive; · = no result shown; [ ] = remark or other dose. The list is not random: actives were taken first. Their share in the collection is about 7.8%. % is scaled to controls: 0 for no effect and ±100 for the full control effect.

SMILES	Vaccinia mCherry	VACV Venus inh	HCV inh	Lassa entry inh	HCMV antiviral	MARV entry inh
COc1cc(NC(=O)c2ccccc2)c(OC)cc1Cl	·	?	?	0%	127	0%
COc1cc(/C=C/C(=O)OCC(=O)N2CCCc3ccccc32)ccc1O	-29%	-22%	-27%	-26%	-15	1.3µM*
Cc1cccc(C(=O)Nc2ccccc2SCC2CSc3nc4ccccc4c(=O)n32)c1 (stereo unspecified)	·	-15%	-13%	6.3µM*	-75*	0.89µM*
CN(C)c1ccc(CNc2nc3cc(-c4ccc(F)cc4)sc3c(=O)n2C)cc1	-1%	-22%	·	·	-86*	·
Cc1ccc(OCC(=O)Nc2ccccc2N2CCCC2)c(C)c1	-3%	-4%	?	?	-63*	?
CCOc1ccccc1C(=O)N1CCc2cc(OC)c(OC)cc2C1COc1ccc2c(C)cc(=O)oc2c1 (stereo unspecified)	-28%	-20%	·	-5%[46.1 µM]	-3	?
Cc1cc(O)c(CN2CCN(c3ccccc3)CC2)cc1C	·	-10%	17%	-2%	-14	-1%[46.1 µM]
COc1ccc(-c2cccc(NC(=O)c3ccc4c(c3)OCO4)c2)nn1	-22%	-13%	16µM*	-9%	-20	?
CCCNC(=O)OC[C@@H]1O[C@H](CCO/N=C\C[C@H]2C=C[C@H](OC(C)=O)[C@@H](COC(C)=O)O2)C=C[C@@H]1Oc1ccc(OC)cc1	·	·	·	·	·	6%[14.2 µM]
Cc1ccc(C(=O)Nc2nc(COc3ccccc3)cs2)s1	-9%	-28%	11µM*	-45%	-75*	-20%
Cc1ccc2[nH]c3c(=O)n(CC(=O)N(C)c4cc(Cl)ccc4C)ncc3c2c1	?	-24%	·	8%[46.1 µM]	-22	·
O=C1C2CC=CCC2C(=O)N1SC(Cl)(Cl)Cl (stereo unspecified)	·	·	·	·	-74*	·
Cc1cc(C2=NNC(=Nc3ccccc3)SC2)c(C)n1C	·	·	?	·	31	·
CNC[C@@H](CC1CCCCC1)NC[C@H](CC(C)C)NCCc1cccc(C(F)(F)F)c1	14µM*	?	?	·	-99*	·
Cc1ccccc1Nc1nc(-c2cccnc2)nc2ccccc12	?	-23%	?	·	10	·
CCOC(=O)N1CCc2c(sc3c2c(=O)n(-c2ccccc2C(F)(F)F)c(=O)n3Cc2ccccc2C)C1	-17%	-14%	·	-8%[46.1 µM]	-101*	-2%[46.1 µM]
Cc1ccccc1C(=O)N1CC(=O)Nc2ccc(Cl)cc2C1c1ccccc1 (stereo unspecified)	-8%	-13%	·	-27%[46.1 µM]	-13	-24%[46.1 µM]
COc1cc2c(NC3CCN(C)CC3)nc(N3CCCN(C)CC3)nc2cc1OCC1CCCNC1 (stereo unspecified)	-15%	-28%	·	·	·	·
CCc1nc2c(OCCC3CCCCC3)cccn2c1N(C)C(=O)c1ccccc1F	-24%	-20%	·	·	-15	·
O=C(CCN1CCc2ccccc2C1)c1ccc2c(c1)OCCO2	·	·	10µM*	?	·	-12%
COc1ccc(OC)c(CCNC(=O)c2ccc(CS(=O)Cc3ccc(Cl)cc3)o2)c1 (stereo unspecified)	·	·	10µM*	·	-5	·
CCC1CCCCN1S(=O)(=O)c1ccc(C(=O)Nc2nnc(C3=COCCO3)o2)cc1 (stereo unspecified)	i	-17%	·	?	-14	?
Cc1cc(NCCN2CCOCC2)n2nc(C)c(-c3ccc(Cl)cc3)c2n1	·	6%	10µM*	?	-2	?
Cc1ccccc1NC(=S)NC(NC(=O)COc1ccccc1)C(Cl)(Cl)Cl (stereo unspecified)	?	-25%	1%	-10%	-8	?
O=C(Nc1ccccn1)c1onc2c1CCCC2	i	-14%	15%	7.3µM*	?	?
SMILES	Vaccinia mCherry	VACV Venus inh	HCV inh	Lassa entry inh	HCMV antiviral	MARV entry inh
O=C(CSC1=NCCS1)Nc1ccnc2ccccc12	?	-29%	?	-21%	-73*	-29%
CN(C)c1ccc(/C=C/c2ccnc3ccc4ccccc4c23)cc1	165%	210%	·	·	·	·
O=C(c1ccccc1Br)N1CCCC(c2nc(-c3cccs3)no2)C1 (stereo unspecified)	·	·	?	·	-89*	·
COc1ccc(-c2ccc3oc(-c4ccc(OC)cc4)c(C#CCO)c3c2)cc1	-26%	?	?	·	-92*	·
CC(=O)Nc1ccc(NC(=S)NC(=O)c2ccc(-c3ccccc3)cc2)cc1	·	·	-20%	·	0	·
COc1ccc(C2CC(c3cccs3)=NN2C(=O)c2ccc(Br)o2)cc1 (stereo unspecified)	?	-23%	10µM*	8%	?	?
CC(C)(C)c1ccc(C(=O)N2CCN(c3nc4ccccc4o3)CC2)cc1	i	-18%	10µM*	·	-4	·
COc1ccc(NC(=O)CCCSc2ccccc2)cc1S(N)(=O)=O	i	-1%	-5%	-15%	?	1%[46.1 µM]
COCCNc1nc(Nc2ccccc2Cl)c2sccc2n1	-27%	?	·	·	-30	·
CC(C)(C)c1ccc(S(=O)(=O)NCc2ccc3c(c2)CCN3C(=O)c2ccccc2)cc1	-29%	-22%	·	?	?	·
O=C(Nc1ccccc1-c1nc2ccccc2o1)c1ccc2c(c1)OCCO2	·	·	·	·	·	-1%
Cc1ccc(CNS(=O)(=O)c2ccc3c(c2)n(C)c(=O)n3C)cc1	-27%	0%	?	?	-66*	?
O=C(CCCN1C(=O)/C(=C/c2cccs2)SC1=S)Nc1cc([N+](=O)[O-])ccc1O	·	·	18%	·	-73*	·
COc1ccc(NC(=O)c2c(NCc3cccc(OC)c3)sc3c2CCC3)cc1	-18%	-11%	·	16%[46.1 µM]	42	·
C(=C\c1c[nH]c2ccccc12)/c1ccnc2ccccc12	?	-29%	·	·	·	·
CCOC(=O)Cc1ncccc1C(=O)Nc1ccc(Oc2ccccc2)cc1	-6%	-10%	-9%	12%	-98*	?
C=CCn1c(N)c(C(=O)NCC2CCCO2)sc1=S (stereo unspecified)	-17%	-14%	1%	18%	-62*	-2%
O=C(O)c1ccccc1Nc1cc(Cl)c2nonc2c1[N+](=O)[O-]	-2%	-2%	14%	13%[46.1 µM]	4	7%[46.1 µM]
COc1ccc(Cl)cc1NC(=O)CSc1nc(=O)n(CCN(C)C)c2c1CCCC2	-13%	?	11µM*	?	-8	?
Cc1ccc(CCNS(=O)(=O)c2c(C)nc3sc(C)c(C)n3c2=O)cc1	-13%	-13%	·	27%[46.1 µM]	2	·
Cc1ccc(C)c(N2CCN(CCCNC(=O)c3cnn(-c4ccc(F)cc4)c3C3CCN(C(=O)OC(C)(C)C)CC3)CC2)c1	?	?	·	7%[46.1 µM]	-4	·
CCOc1ccccc1C(=O)NCc1ccc2c(c1)CCN2C(=O)c1ccccc1	?	-24%	·	?	-78*	·

Source: PubChem (National Center for Advancing Translational Sciences (NCATS))
